# PfHsp90 yeast 2: inhibits growth of yeast expressing Plasmodium falciparum Hsp90. S. cerevisiae expressing PfHsp90, BacTiter-Glo ATP, 48 h; yeast lacking PDR1 and PDR3 efflux regulators. inhibition, % at 9.4 µM. 310,000 tested, 0.32% active. AID 504621;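 active means every replicate shows inhibition above about 80%, whatever the replicate mean, limit read from the data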
# tim10-1 inh: growth inhibitors of tim10-1 mutant yeast | AID 463190 | inhibition, % at 20 µM | 330,000 tested, 2.2% active | S. cerevisiae tim10-1 ts strain growth, BacTiter-Glo, 24 h;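 active means inhibition of at least 40%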;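 further: mutant grown at 25 °C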
# tim23-1 inh: inhibits growth of tim23-1 mutant yeast; S. cerevisiae tim23-1 growth, BacTiter-Glo luminescence, 24 h; inhibition, % at 20 µM; 330,000 tested, 1.3% active;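 active means growth inhibition of the mutant yeast at or above 50%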;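 further: temperature-sensitive mutant grown at 25 °C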
# TIM10 inh: growth inhibitors of TIM10 yeast strain | S. cerevisiae TIM10 strain growth, BacTiter-Glo luminescence, 24 h | inhibition, % at 10 µM | 330,000 tested, 1.4% active | AID 463195;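 active means inhibition of 40% or more at the single tested concentration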;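 further: wild-type TIM10 isogenic control strain grown at permissive 25 °C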
# SKKanGAS inh: inhibitors of SKKanGAS S. pyogenes growth in kanamycin (SK-promoter or general growth effect) | BacTiter-Glo, 6 h | inhibition, % at 7.5 µM | 300,000 tested, 1.3% active;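 active means mean replicate score, as percent of positive control median, at least 50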;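 further: strain carries kanamycin resistance gene driven by streptokinase promoter and grows in 40 µg/ml kanamycin; loss of luminescence reflects streptokinase promoter inhibition or plain growth inhibition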
# tim10-1 conf: tim10-1 yeast growth inhibition, confirmed. 7,400 tested, 56% active. S. cerevisiae tim10-1 ts strain growth, BacTiter-Glo, 24 h. shares compounds with tim10-1 inh. inhibition, % at 20 µM. AID 463213;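 active means inhibition of yeast growth at or above a set limit in either of two repeat tests at 20 µM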;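 further: tim10-1 mutant grown at permissive 25 °C to find synthetic lethal compounds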
# Numbers stand for hits; . = inactive; / = no result shown. A selection: hits, their analogues and other compounds. The true share with any hit is near 4.4%.
SMILES,PfHsp90 yeast 2,tim10-1 inh,tim23-1 inh,TIM10 inh,SKKanGAS inh,tim10-1 conf
Cc1cc2c(sc3c(C)ccc(C)c32)c(C)n1,.,48.5,.,.,.,.
Cc1ccc(C(=O)OCC(=O)NNC(=O)c2cccs2)c(O)c1,.,.,.,.,.,/
O=C(C1CCC(C(=O)N2CCc3ccccc32)CC1)N1CCc2ccccc21 (centres undefined),/,.,.,.,.,/
Cc1ccc(C)c(NC(=S)NCCc2ccc(F)cc2)c1,.,.,.,.,.,/
O=C(Nc1cccc(Cl)c1)c1csc(-c2ccccc2)n1,.,43.7,.,.,.,.
O=C(Nc1cccc(-c2nn[nH]n2)c1)c1cccs1,.,.,.,.,.,/
COCCNC(=O)c1cccc(OC2CCN(Cc3ccc(OC(F)F)cc3)CC2)c1,.,.,.,.,.,/
CCCCc1nnc2c(N(C)S(=O)(=O)c3ccccc3)nc3ccccc3n12,.,.,.,.,.,/
c1ccc(C(NCCNC(c2ccccc2)c2ccccc2)c2ccccc2)cc1,.,43,.,.,105,.
CC(C)c1ccc(NC(=O)CCCN2C(=S)NC(C)(C)CC2C)cc1 (centres undefined),/,43,.,.,.,.
CSc1ncc(Cl)c(C(=O)Nc2cccc(Cl)c2)n1,.,.,.,.,.,/
O=C(O)COc1ccc(/C=N/n2cnc3scc(-c4cccs4)c3c2=O)cc1,.,/,/,/,/,/
Cc1ccc(C(=O)OCN2C(=O)c3ccccc3C2=O)o1,.,.,.,.,.,/
c1csc(-c2nc3ccccn3c2NC2CCCCC2)c1,.,48,.,.,.,33
Cc1ccc(S(=O)(=O)N2CCN(C(=O)Cn3cnc4c3c(=O)n(C)c(=O)n4C)CC2)cc1C,.,.,.,.,/,/
COc1cc(CN2C(=O)C(NC(=O)c3ccco3)(C(F)(F)F)C3=C2CC(C)(C)CC3=O)cc(OC)c1 (centres undefined),.,46.5,.,.,.,.
C/C(=N\NC(=S)Nc1ccc(C)c(C)c1)c1ccc(N2CCOCC2)cc1,.,40.7,.,.,.,.
O=C(NCc1ccc2[nH]c3c(c2c1)CCCC3)c1ccc(S(=O)(=O)N2CCCCC2)cc1,.,.,.,.,.,/
CN(CCOc1ccc(Cl)cc1)C(=O)c1cccc(S(=O)(=O)N2CCN(c3ccccc3)CC2)c1,.,/,/,/,/,/
N#Cc1ccccc1NC(=O)CSc1nnc(-c2ccccc2O)n1-c1ccccc1,/,41.8,.,.,.,.
C[C@H]1COC(=O)[C@@H](CC(=O)OC(C)(C)C)C/C=C\C[C@@H](CC(=O)N(CCO)Cc2ccccc2)C(=O)N1,.,.,.,.,/,/
Cc1ccc(C2=NNC(=O)C(c3ccc(Cl)cc3)C2)cc1 (centres undefined),/,.,.,.,.,/
N#Cc1nc(-c2ccco2)oc1N1CCc2ccccc2C1,.,44.1,.,.,.,.
Cc1ccc(NCc2nnc(SCC(=O)N3CCCc4ccccc43)o2)c(C)c1,/,.,.,.,.,/
COc1ccc(/C(N)=N/OC(=O)c2cccc([N+](=O)[O-])c2)cc1OC,/,42.3,.,.,.,.
SMILES,PfHsp90 yeast 2,tim10-1 inh,tim23-1 inh,TIM10 inh,SKKanGAS inh,tim10-1 conf
CC(C)(C)Nc1nc(SCC(=O)Nc2ccccc2)nc(N2CCOCC2)n1,.,46.2,.,.,.,.
COc1ccc(OCC(=O)N2CCCC(CO)(CCOc3ccccc3)C2)cc1 (centres undefined),.,.,.,.,.,/
COc1ccc(COC(=O)Nc2cc3c(C(F)(F)F)nn(C)c3s2)cc1,.,43.8,.,.,.,.
Cc1ccccc1C1C(C#N)=C2NC(=O)c3c(sc4c3CCCCC4)N2C2=C1C(=O)CC(C)(C)C2 (centres undefined),/,45.9,.,.,.,31.8
O=C(CCN1Cc2ccccc2C1)c1ccc2c(c1)OCCO2,.,.,.,.,.,/
COc1cccc(N2CCN(C(=O)c3cc(-c4ccc(F)cc4)[nH]c3C)CC2)c1,.,50,.,.,.,.
Cc1ccc(Cl)cc1N(CC(=O)NC(C)c1ccccc1)S(C)(=O)=O (centres undefined),.,.,.,.,.,/
CN(C1CCCCC1)S(=O)(=O)c1ccc(NC(=O)c2ccco2)cc1,.,44.1,.,.,.,29.1
Cc1cc(SCC(=O)NCC(c2cccs2)N2CCOCC2)c(C)cc1Br (centres undefined),.,.,.,.,.,/
CCOC(=O)CC(=O)CSc1nc2c(c(-c3cccs3)c1C#N)CCC2,.,42.2,.,.,.,33.0
CCCCN(C)CCCNC(=O)CN1C(=O)COc2ccc(S(=O)(=O)N3CCOCC3)cc21,.,.,.,.,.,/
COc1ccccc1N1CCN(C(=O)C2c3ccccc3Oc3ccccc32)CC1,/,45,.,.,.,.
COc1ccccc1-c1noc(CCC(=O)Nc2cc(C(F)(F)F)ccc2Cl)n1,/,43.1,.,.,.,.
Nc1nc(N)c(C=Nc2ccc(Br)cc2)c(Nc2ccc(Br)cc2)n1,.,57,.,.,100,32
N#Cc1cc([N+](=O)[O-])ccc1NC(=O)COC(=O)CCC1CCCCC1,/,45.3,.,.,.,37.0
Cc1nc2cc(C(=O)N3c4ccccc4CC3C)ccc2s1 (centres undefined),.,43.0,.,.,.,.
CCOC(=O)C1CCCc2c1[nH]c1ccc(Cl)cc21 (centres undefined),.,42.9,.,.,.,31.7
Cc1ccc(C)c(/C=N/n2cc(-c3ccccc3)[nH]c2=S)c1,.,.,.,.,.,/
COc1ccc(NC(=O)CSCC(=O)Nc2ccc(S(=O)(=O)N3CCOCC3)cc2)cc1,.,.,.,.,/,/
O=C1CN(c2nc(-c3cccnc3)nc3sc4c(c23)CCCC4)CCN1,/,42.3,.,.,.,.
COc1ccccc1NC(=S)N1CCN(c2cccc(C)c2C)CC1,.,.,.,.,.,/
Cc1ccc(NC(=O)CSCC(=O)NCCc2ccccc2)c(C)c1,/,.,.,.,/,/
CCOC(=O)C1CCCN(C(=O)c2cccc(N3C(=O)c4ccccc4C3=O)c2)C1 (centres undefined),/,.,.,.,/,/
O=C(N/N=C/c1ccc([N+](=O)[O-])s1)c1ccccc1,.,.,.,.,.,/
Cc1nn(CCCC(=O)Nc2cc(Oc3ccc(F)cc3)cc([N+](=O)[O-])c2)c(C)c1[N+](=O)[O-],/,41,.,.,.,.
Cc1c(C(=O)NCc2cccnc2)oc2ccc(S(=O)(=O)N3CCCCC3)cc12,.,.,.,.,.,/
CC1(C)CC(=O)C2=C(C1)OC1=C(C(=O)CC(C)(C)C1)C2c1ccc(O)cc1O,.,44,.,.,.,35
